Results reported in PubChem BioAssay (NCI).
Where “and” joins values, the source holds several entries; their conditions need not be identical. Equal values may be shown once. The panel holds about 83,000 compounds, 20% with a hit somewhere; the sample as a whole holds those more often.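 Interpretation: 100, growth as untreated; towards 0, rising growth inhibition; 0, no net growth; 0 to -100, cell death. Compounds scoring below 10 were considered active.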 Calls of active or inactive are those of the source.

Tested on: MDA-MB-468 breast
Assay: NCI-60 one-dose screen, 48 h (100 = growth as untreated, 0 = no growth, -100 = all killed)
Conditions: 10 µM unless noted

| SMILES | growth |
| --- | --- |
| Cc1cnc(-c2ccc(-c3ccc(NC(=O)Nc4c(F)cc(F)cc4F)cc3F)c3c2C(=O)NC3)[nH]1 | 39.6% (inactive) |
| CC[C@H](Nc1nc(N)nc(C)c1C#N)c1nc2cccc(NCCCCCC(=O)NO)c2c(=O)n1-c1ccccc1 | 11.7% (inactive) |
| C=C1C(=O)O[C@H]2[C@H]1CC/C(CNS(=O)(=O)c1ccc3ccccc3c1)=C\CC[C@@]1(C)O[C@@H]21 | -54% (active) |
| CN(C)CCC(CCN(C)C)(C(=O)O)c1ccccc1 | 102% (inactive) |
| C#C[C@]1(O)CC[C@H]2[C@@H]3CC=C4c5sc(Nc6cccc(F)c6)nc5CC[C@]4(C)[C@H]3CC[C@@]21C | 3.86% (active) |
| C=C(C)[C@@H]1CC[C@]2(COCCCNCCC#N)CC[C@]3(C)[C@H](CC[C@@H]4[C@@]5(C)CC[C@H](OCCCNCCC#N)C(C)(C)[C@@H]5CC[C@]43C)[C@@H]12 | 8.32% (active) |
| CC(=O)Nc1cccc(-c2ccc3c(c2)NC(=O)/C3=C\c2ccc[nH]2)c1 | 21.1% (inactive) |
| CCN(CC)C(=O)C1CCN(C(=O)c2ccccc2)CC1 | 109% (inactive) |
| COc1cc(C2CC(c3cc(Cl)c(C)cc3O)=NN2c2ccc(S(N)(=O)=O)cc2)cc(OC)c1OC (stereo unspecified) | 22.7% (inactive) |
| Cc1cc(C(=C2C=CC(=Nc3ccccc3)C=C2)c2ccc(Nc3ccccc3)cc2)ccc1N | -84.2% (active) |
| COc1ccc(C2CCCCC2=O)cc1 (stereo unspecified) | 109% (inactive) |
| C=CC(=O)OC1CCC(C(C)(C)CC)CC1 (stereo unspecified) | 108% (inactive) |
| CCCn1c(=S)sc2c(NNC(C)=O)nc(C)nc21 | 93.1% (inactive) |
| CC(=Nc1ccccc1)C1=C(O)C(Cc2ccc(O)cc2)NC1=O (stereo unspecified) | 17.6% (inactive) |
| CCN1CCN(c2nc3ccccc3c3c(=O)c4ccccc4sc23)CC1 | 35.5% (inactive) |
| O=C(N/N=C/c1ccccc1O)c1ccccc1Nc1ccnc(C(F)(F)F)c1 | -18.4% (active) |
| COc1ccc(NC(=O)c2ccc3c(c2)nc(-c2cc4ccccc4[nH]c2=O)n3-c2cc(C(C)(C)C)[nH]n2)cc1 | 95% (inactive) |
| CCOC(=O)c1ccc2c(c1)c1c(C)c3cccnc3c(C)c1n2C | 64.4% (inactive) |

| SMILES | growth |
| --- | --- |
| COc1cc2ncnc(-n3ncc4cc(NC(=O)Nc5ccc(Cl)c(Cl)c5)ccc43)c2cc1OC | -70.5% (active) |
| O=C1NC(=O)C(Cn2cnc3ccccc32)N1 (stereo unspecified) | 99% (inactive) |
| COc1cc2c(c(OC)c1O)C(=O)C(OC)C(c1ccc(O)c(O)c1)O2 (stereo unspecified) | 7.99% (active) |
| O=C1CSC(c2ccccc2O)N1c1nnc(Cn2cnnc2)o1 (stereo unspecified) | 96.2% (inactive) |
| C=CC1=C(C)C2=NC1=CC1=NC(=CC3=C(C)C4=C(O)C(C(=O)O)C(=C5NC(=C2)C(C)C5CCC(=O)O)C4=N3)C(CC)=C1C (stereo unspecified) | 115% (inactive) |
| C=COCCCCCCCCCCCCCCCCCC | 103% (inactive) |
| C#CC#CC#CC#CC#CC#CC#CC#CC[C@@H]1OC[C@H](COC(=O)O[C@@H](C(=O)O[C@H]2C[C@@]3(O)[C@@H](OC(=O)c4ccccc4)[C@@H]4[C@]5(OC(C)=O)CO[C@@H]5C[C@H](O)[C@@]4(C)C(=O)[C@H](OC(C)=O)C(=C2C)C3(C)C)[C@@H](NC(=O)c2ccccc2)c2ccccc2)O1 | -8.1% (active) |
| CC(C)(C)C(=O)OCOP(=O)(OCOC(=O)C(C)(C)C)C1CC(O)N(O)C1=O (stereo unspecified) | 61% (inactive) |
| CCNC(=O)Nc1ccc(-c2nc3c(c(N4CCOC[C@@H]4C)n2)CCN(C2COC2)C3)cc1 | 13.5% (inactive) and -25.6% (active) |
| Fc1ccc(Nc2nc3nonc3nc2Nc2ccc(F)cc2)cc1 | -4.42% (active) |
| CC1(C(=O)O)CCC(N)(C(=O)O)C1(C)C (stereo unspecified) | 115% (inactive) |
| O=C(O)c1ccc(P(=O)(O)O)c([N+](=O)[O-])c1 | 98.4% (inactive) |
| CCOC(=O)n1cc(-c2nonc2-c2cn(C)c3ccc(OC)cc23)c2cc(F)ccc21 | 87.3% (inactive) |
| CC(=O)Nc1ccc2c(c1)Cc1c(F)cccc1-2 | 8.46% (active) |
| CCOC(=O)CNC(=O)CCCCSc1ncnc2nc[nH]c12 | 95.4% (inactive) |
| N#Cc1c(N)nc(NCCO)nc1-c1ccc(F)cc1 | 102% (inactive) |
| Fc1ccc(C2CC(c3cccc(Nc4ccncc4)c3)=NN2c2ccccc2)cc1 (stereo unspecified) | -2.33% (active) |
| C#Cc1ccc(NC(=O)Cc2ccc(/C=C/C(=O)c3nccn3C)cc2)cc1 | 33.8% (inactive) |
